Source: PubChem BioAssay (Tox21)
Inconclusive results are not listed. Entries that show only a call come without a potency. Unmarked numbers belong to inactive results. Calls of active or inactive are those of the source. The call rests on the fitted dose curve; in most records, active means well fitted curve in the direction sought with a large enough effect in the repeat runs; inconclusive means weak or mixed curves; inactive means no such curve, though single readings can be large; an effect the other way counts as inactive or inconclusive.

Experiments:
[1] = A CellTox Green Cytotoxicity Assay to monitor cytotoxicity in HEK293 cells - 40 hour (AID 1224871); further: nearly all actives have a fitted effect of over 45% in size; further: potency means the concentration at half of the fitted maximal effect
Outline: (§1)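 Dead-cell fluorescence measured kinetically: asymmetric cyanine dye, HEK293, 600 cells/well, 5 h settle, 23 nL cpd/DMSO, 37 C, reads 0–40 h every 8 h.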

[2] = qHTS RealTime-Glo MT Cell Viability Assay in HEK293 cells - 16 hour (AID 1224872); further: nearly all actives have a fitted effect of over 50% in size; further: potency means the concentration at half of the fitted maximal effect
Outline: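 Nonlytic real-time viability readout: viable cells convert prosubstrate to NanoLuc substrate, giving luminescence proportional to live cell number. HEK293, 600 cells/well, compound added after 5 h, continuous culture at 37 C.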

[3] = qHTS RealTime-Glo MT Cell Viability Assay in HEK293 cells - 40 hour (AID 1224874); settings: RealTime-Glo luminescence; max response: hits give low values; further: nearly all actives have a fitted effect of over 50% in size; further: potency means the concentration at half of the fitted maximal effect
Outline: (§2)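 600 HEK293 cells per well, dispensed already mixed with RealTime-Glo MT reagents. Compound dosing came 5 h later. The same wells were read for luminescence at 0, 8, 16, 24, 32 and 40 h of exposure at 37 C.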

[4] = A CellTox Green Cytotoxicity Assay to monitor cytotoxicity in HEK293 cells - 24 hour (AID 1224875); further: nearly all actives have a fitted effect of over 45% in size; further: potency means the concentration at half of the fitted maximal effect
Outline: as §1

[5] = A CellTox Green Cytotoxicity Assay to monitor cytotoxicity in HepG2 cells - 16 hour (AID 1224876); further: nearly all actives have a fitted effect of over 45% in size; further: potency means the concentration at half of the fitted maximal effect
Outline: (§3)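 First, HepG2 cells (600/well) mixed with reagent were plated; second, after 5 h at 37 C they received compounds via pintool; third, fluorescence was measured at 0 h through 40 h at 8 h intervals.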

[6] = qHTS RealTime-Glo MT Cell Viability Assay in HepG2 cells - 32 hour (AID 1224877); further: nearly all actives have a fitted effect of over 55% in size
Outline: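 Luminescence read-out: viable HepG2 cells reduce a prosubstrate to a NanoLuc substrate, giving a signal proportional to live cell number. Reads taken at 0, 8, 16, 24, 32 and 40 h of compound exposure at 37 C.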

[7] = A CellTox Green Cytotoxicity Assay to monitor cytotoxicity in HepG2 cells - 24 hour (AID 1224878); further: nearly all actives have a fitted effect of over 45% in size; further: potency means the concentration at half of the fitted maximal effect
Outline: as §3

[8] = qHTS RealTime-Glo MT Cell Viability Assay in HEK293 cells - 0 hour (AID 1224880)
Outline: as §2

[9] = A CellTox Green Cytotoxicity Assay to monitor cytotoxicity in HepG2 cells - 40 hour (AID 1224879); further: nearly all actives have a fitted effect of over 40% in size; further: potency means the concentration at half of the fitted maximal effect
Outline: as §3

[10] = qHTS RealTime-Glo MT Cell Viability Assay in HepG2 cells - 8 hour (AID 1224873); further: nearly all actives have a fitted effect of over 55% in size
Outline: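 Real-time viability: cells seeded at 600 per well together with NanoLuc and cell-permeant prosubstrate, compounds added after 5 h incubation. Luminescence tracked at 0, 8, 16, 24, 32 and 40 h of exposure.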

Compound	Potency [1]	Potency [2]	max response [3]	Potency [4]	Potency [5]	Potency [6]	Potency [7]	outcome [8]	Potency [9]	Potency [3]	Potency [10]
Cc1cccc(C#N)c1	inactive	inactive	6.99%	inactive	inactive	inactive	inactive	inactive	–	–	–
CCCSC(=O)Cl	inactive	inactive	9.13%	inactive	inactive	inactive	inactive	inactive	inactive	–	–
CCOP(=S)(OCC)SCSP(=S)(OCC)OCC	inactive	inactive	7.42%	inactive	inactive	inactive	inactive	inactive	inactive	–	–
COc1cc(OC)nc(NC(=O)NS(=O)(=O)c2ncccc2OCC(F)(F)F)n1	inactive	inactive	0.591%	inactive	inactive	inactive	inactive	inactive	inactive	–	–
C#CCN1C(=O)COc2cc(F)c(N3C(=O)C4=C(CCCC4)C3=O)cc21	inactive	inactive	2.01%	inactive	inactive	inactive	inactive	inactive	inactive	–	–
CCOC(=O)/C=C(C)/C=C/C[C@@H](C)CCCC(C)C	inactive	inactive	–	inactive	inactive	inactive	inactive	inactive	inactive	–	–
CCCCOC(=O)c1ccccc1N	49.3 µM (active)	inactive	0.429%	–	inactive	inactive	49.3 µM (active)	inactive	55.3 µM (active)	–	–
O=C(Oc1ccc(Br)cc1)N1CCN2CCC1CC2	inactive	inactive	-0.781%	inactive	inactive	inactive	inactive	inactive	inactive	–	–
CNC(=O)Oc1cccc(C(C)C)c1	inactive	inactive	-3.66%	inactive	inactive	inactive	inactive	inactive	inactive	–	–
COP(=S)(OC)Oc1ccc(S(N)(=O)=O)cc1	inactive	inactive	-1.36%	inactive	inactive	inactive	inactive	inactive	–	–	–
C[N+](C)=CCl	inactive	inactive	17.5%	inactive	inactive	inactive	inactive	inactive	–	–	–
CCCCOC(=O)[C@@H](C)Oc1ccc(Oc2ccc(C#N)cc2F)cc1	inactive	13.7 µM (active)	–	inactive	inactive	inactive	inactive	inactive	inactive	38.7 µM (active)	–
CCC(C)n1c(=O)[nH]c(C)c(Br)c1=O (stereo not given)	inactive	inactive	0.435%	inactive	inactive	inactive	inactive	inactive	inactive	–	–
CCOC(=O)CP(=O)(OCC)OCC	inactive	inactive	0.417%	inactive	inactive	inactive	inactive	inactive	inactive	–	–
ClC(Cl)C(Cl)Cl	inactive	inactive	0.239%	inactive	–	inactive	–	inactive	–	–	–
CC(CC(C#N)(c1ccccc1)c1ccccc1)N(C)C (stereo not given)	inactive	inactive	–	inactive	inactive	inactive	inactive	inactive	–	–	–
COc1ncc(F)c2nc(S(=O)(=O)Nc3c(F)cccc3F)nn12	13.9 µM (active)	inactive	6.8%	12.4 µM (active)	inactive	inactive	inactive	inactive	inactive	–	–
CC1CCCCC1NC(=O)Nc1ccccc1 (stereo not given)	inactive	–	–	inactive	inactive	inactive	inactive	inactive	–	–	inactive
COc1ccc2c(c1OC)CN1CCc3cc4c(cc3C1C2)OCO4 (stereo not given)	inactive	–	–	inactive	inactive	inactive	inactive	inactive	inactive	–	inactive
CCCCc1c(C)nc(NCC)[nH]c1=O	inactive	–	–	inactive	inactive	inactive	–	inactive	–	–	inactive
[As]#[In]	inactive	–	–	inactive	inactive	inactive	–	inactive	–	–	inactive
CC(C)(C)OC(=O)c1ncn2c1[C@@H]1CCCN1C(=O)c1c(Br)cccc1-2	inactive	–	–	inactive	inactive	inactive	inactive	inactive	inactive	–	inactive
OC(c1ccc(F)cc1)(c1cncnc1)c1ccccc1Cl (stereo not given)	–	inactive	–	inactive	inactive	inactive	inactive	inactive	inactive	–	inactive
[Cl][Sn]([Cl])([Cl])[Cl]	–	inactive	–	–	inactive	inactive	inactive	inactive	inactive	–	inactive
CCOP(=O)(N=C1SCCS1)OCC	inactive	–	21.4%	inactive	inactive	inactive	inactive	inactive	inactive	–	inactive
CC1(C(=O)Nc2ccc(O)c(Cl)c2Cl)CCCCC1	–	–	–	–	–	inactive	–	inactive	–	–	inactive
CN1C(=S)CN=C(c2ccccc2)c2cc(Cl)ccc21	–	inactive	–	inactive	inactive	inactive	inactive	inactive	inactive	–	inactive
COc1cc2c(cc1OC)[C@@]13CCN4CC5=CCO[C@H]6CC(=O)N2[C@H]1[C@H]6[C@H]5C[C@H]43	inactive	inactive	–	inactive	inactive	inactive	inactive	inactive	–	–	–

Compound	Potency [1]	Potency [2]	max response [3]	Potency [4]	Potency [5]	Potency [6]	Potency [7]	outcome [8]	Potency [9]	Potency [3]	Potency [10]
CCSC(=O)N(CC)C1CCCCC1	–	inactive	-0.642%	inactive	inactive	inactive	inactive	inactive	inactive	–	inactive
CCOP(=S)(Oc1cnc(C(C)(C)C)nc1)OC(C)C (stereo not given)	–	inactive	–	inactive	inactive	inactive	inactive	inactive	inactive	–	inactive
O=P(O)(Oc1ccccc1)Oc1ccccc1	inactive	–	11.6%	inactive	inactive	inactive	inactive	inactive	inactive	–	inactive
CCN(CC)CCOC(=O)C(C)(c1ccccc1)c1ccccc1	inactive	inactive	–	inactive	inactive	inactive	–	inactive	–	–	–
CC(C(O)c1ccccc1)N(C)C/C=C/c1ccccc1 (stereo not given)	inactive	–	–	inactive	inactive	inactive	–	inactive	–	–	inactive
O=[N+]([O-])c1cccc2c([N+](=O)[O-])cccc12	inactive	–	–	inactive	inactive	inactive	inactive	–	–	49.2 µM (active)	inactive
CC1(C)C(=O)NC(=O)NC1=O	–	inactive	-10.9%	–	inactive	inactive	inactive	inactive	inactive	–	inactive
CN1CCC(O)(c2ccc(F)cc2)C(C(=O)c2ccc(F)cc2)C1 (stereo not given)	–	inactive	-17.3%	inactive	–	–	–	inactive	–	–	inactive
Cc1ncc2n1-c1ccc(Cl)cc1C(c1ccccc1F)=NC2	inactive	–	–	inactive	inactive	inactive	inactive	inactive	inactive	–	inactive
C#C[C@]1(O)C=C[C@H]2[C@@H]3CCC4=CC(=O)CC[C@@H]4[C@H]3CC[C@@]21CC	inactive	–	–	inactive	inactive	inactive	inactive	inactive	inactive	–	inactive
O=C(Cc1ccccc1)OCc1ccccc1	–	inactive	-18.6%	inactive	inactive	inactive	inactive	inactive	inactive	–	inactive
CC(COc1ccc(Oc2ccccc2)cc1)Oc1ccccn1 (stereo not given)	inactive	–	–	inactive	inactive	inactive	inactive	inactive	inactive	–	inactive
CCc1cc2c(s1)-n1c(C)nnc1CN=C2c1ccccc1Cl	–	inactive	-28.6%	–	inactive	inactive	inactive	inactive	inactive	–	inactive
CC(C1CC1)C(O)(Cn1cncn1)c1ccc(Cl)cc1 (stereo not given)	inactive	–	–	inactive	inactive	inactive	inactive	inactive	inactive	–	–
C=CCC1=C(C)[C@@H](OC(=O)[C@@H]2[C@@H](C=C(C)C)C2(C)C)CC1=O	–	11 µM (active)	–	–	inactive	inactive	49 µM (active)	inactive	49 µM (active)	21.9 µM (active)	inactive
CC1COC2(c3ccccc3Cl)c3cc(Cl)ccc3NC(=O)CN12 (stereo not given)	inactive	–	–	inactive	inactive	inactive	inactive	inactive	–	–	inactive
Cc1ccccc1CO[C@@H]1C[C@@]2(C(C)C)CC[C@]1(C)O2	–	inactive	-15.4%	–	inactive	inactive	inactive	inactive	inactive	–	inactive
COP(=S)(OC)Oc1c(Cl)cc(C)cc1Cl	inactive	inactive	–	inactive	inactive	inactive	inactive	inactive	–	–	–
CC1=C(C(=O)Nc2ccccc2)S(=O)(=O)CCO1	–	–	–	inactive	inactive	inactive	inactive	–	inactive	43.6 µM (active)	inactive
O=C(Nc1ccccc1)N(Cc1ccc(Cl)cc1)C1CCCC1	inactive	21.9 µM (active)	–	inactive	inactive	–	inactive	inactive	inactive	–	–
CSc1nc(N=[N+]=[N-])nc(NC(C)C)n1	inactive	–	–	inactive	inactive	inactive	inactive	inactive	–	–	–
c1coc(-c2nc3ccccc3[nH]2)c1	inactive	–	–	inactive	inactive	inactive	inactive	inactive	–	–	inactive
CCCCc1ccc(O)cc1	–	–	–	inactive	21.8 µM (active)	inactive	21.8 µM (active)	inactive	–	15.5 µM (active)	inactive
Fc1ccc(C2(Cn3cncn3)OC2c2ccccc2Cl)cc1 (stereo not given)	–	–	–	inactive	inactive	inactive	–	inactive	–	–	inactive
COC(C)(C)C	–	inactive	6.3%	inactive	inactive	inactive	inactive	inactive	inactive	–	inactive
O=C(CCCN1CCC(n2c(=O)[nH]c3ccccc32)CC1)c1ccc(F)cc1	inactive	–	–	inactive	–	inactive	inactive	inactive	inactive	–	inactive
Nc1cc(Cl)ccc1O	inactive	–	-11.2%	inactive	inactive	inactive	inactive	inactive	inactive	–	inactive
